Experimental findings from PubChem BioAssay AID488969 (Vanderbilt High Throughput Screening Facility, 2010) are described below.

Over roughly 110,000 compounds, “z-score” has its median near -0.1; the highest 2% begin near 2. The sample holds the highest values, similar compounds and a random draw of the others, so the mix is not that of the screen. The source made the active and inactive calls.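 Rule for the calls: active = z-score in the third read window above 3 or below -3; inactive = the rest.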

Sequence of Metabotropic glutamate receptor 8 (Rattus norvegicus) (P70579 whole entry, looked up): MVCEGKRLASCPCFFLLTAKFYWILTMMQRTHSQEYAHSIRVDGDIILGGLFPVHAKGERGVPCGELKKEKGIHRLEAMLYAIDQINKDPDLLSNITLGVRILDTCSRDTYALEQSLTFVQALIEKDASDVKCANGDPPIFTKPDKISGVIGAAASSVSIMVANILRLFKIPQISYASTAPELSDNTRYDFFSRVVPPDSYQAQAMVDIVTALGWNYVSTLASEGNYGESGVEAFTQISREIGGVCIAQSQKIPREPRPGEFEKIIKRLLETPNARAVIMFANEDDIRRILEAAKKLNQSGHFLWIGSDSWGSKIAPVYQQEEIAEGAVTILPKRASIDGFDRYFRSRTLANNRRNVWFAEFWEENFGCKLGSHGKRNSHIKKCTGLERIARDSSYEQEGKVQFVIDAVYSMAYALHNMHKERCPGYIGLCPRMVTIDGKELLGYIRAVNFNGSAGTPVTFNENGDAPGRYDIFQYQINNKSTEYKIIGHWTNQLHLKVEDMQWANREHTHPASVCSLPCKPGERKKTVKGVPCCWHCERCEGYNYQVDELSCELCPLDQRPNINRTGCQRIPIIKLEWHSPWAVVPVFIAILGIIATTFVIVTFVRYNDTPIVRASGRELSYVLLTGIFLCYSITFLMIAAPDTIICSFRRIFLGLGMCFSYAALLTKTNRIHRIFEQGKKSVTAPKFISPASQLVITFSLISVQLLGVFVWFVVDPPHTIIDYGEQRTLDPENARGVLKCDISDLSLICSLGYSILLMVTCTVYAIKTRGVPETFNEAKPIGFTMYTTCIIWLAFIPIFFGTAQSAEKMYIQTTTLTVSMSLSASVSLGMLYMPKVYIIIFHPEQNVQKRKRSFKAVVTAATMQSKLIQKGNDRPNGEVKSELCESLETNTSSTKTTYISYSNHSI

The test concerns the target Metabotropic glutamate receptor 8 (Rattus norvegicus) (UniProt P70579). Nature of the test: rat mGluR8 modulators via GIRK flux, primary screen, cell-based, thallium flux, HTS (AID 488969). Conditions: HEK293 rat mGluR8, GIRK (G protein-gated inwardly rectifying potassium channel) thallium flux, FluoZin2; at 10 µM; stronger effect = higher value; submaximal glutamate (EC20) added with thallium.
Take `CS(=O)(=O)c1ccc2nc(NC(=O)C3C4C=CC(C4)C3C(=O)O)sc2c1` (stereo unspecified): the z-score is 4.92 (active). `Cc1cc2c(cc1C)NC1(C(=O)Nc3ccccc31)C1=C(CC(C)(C)CC1=O)N2` (stereo unspecified) displayed a z-score of 0.0524. As for `CCS(=O)(=O)N1CCN(C(=O)COc2ccc(-c3ccccc3)cc2)CC1`, the z-score was found to be -0.0325. `CC1=C(C(=O)OCc2ccccc2)C(c2cccnc2)n2nnnc2N1` (stereo unspecified) had a z-score of 0.152. For `O=C(CC(O)(C(F)(F)F)C(F)(F)F)Nc1ccc(Cl)c(Cl)c1` the value was 6.91 (active).

For `O=C(N1CCCCC1)N1CCN(C(=O)N(c2ccccc2)c2ccccc2)CC1`, the z-score was 3.16 (active). Regarding `COC(=O)C1=C(C)OC(N)=C(C#N)C1c1ccccc1` (stereo unspecified), the z-score was determined as -0.92.

In turn, `Cc1ccccc1NC(=O)c1csc2c1CCCC2` gave a z-score of -0.435. In the case of `Cc1cc(C)n(-c2nc(NCC3CCCO3)c3c4c(sc3n2)COC(C)(C)C4)n1` (stereo unspecified), the z-score is -2. In the case of `CC(C)=CC[N+]1(C)CCCCC1` it was 1.14. For `CCC(=O)NCC(=O)OCC(=O)c1ccccc1`, the z-score was -0.0257. `COc1ccc(C(=O)Nc2ccc3c(c2)OCCO3)cc1`: the z-score was -0.168. Take `CN1CCN(C(=O)c2ccc(-c3nn(C)c(=O)c4ccccc34)cc2)CC1`: the z-score is -0.877. Turning to `COc1cc(C2Nn3c(nnc3-c3ccccc3OC)S2)ccc1O` (stereo unspecified), the z-score turned out to be -0.0272. In turn, `C/C=C/C=N/Nc1nc(-c2ccc([N+](=O)[O-])cc2)cs1` returned a z-score of -0.273. For `CN1C(=O)NC(c2ccccc2)C2=C1CN(Cc1ccccc1)C2=O` (stereo unspecified), the z-score was 7.33 (active). `CCC(=O)N/C(=N/c1nc(C)cc(C)n1)Nc1cccc(OC)c1` returned a z-score of 0.0375. As to `CCc1ccc(/C=C/C(=O)C2C(=O)c3ccccc3C2=O)cc1`, the z-score was 3.92 (active). For the compound `CC1CCN(c2oc(-c3cccc4ccccc34)nc2C#N)CC1`, the z-score is 0.305. With `Cc1ccc2nc(NC(=S)NC(=O)c3cccs3)sc2c1`, the z-score was 4.64 (active). As to `O=C1CC(c2ccccc2)=Nc2ccccc2N1`, the z-score was -0.0288. With `O=C(Nc1ccc(Cl)c(Cl)c1)Nc1nnc(CC2=CCCCC2)s1`, the z-score worked out at 0.0021. Compound `COc1ccccc1N1CCN(Cc2ccc(O)c3ncccc23)CC1` gave a z-score of -0.0396. Consider `OC(CCN1CCOCC1)(c1ccc(Cl)cc1)C1CCCCC1` (stereo unspecified), for which the z-score is -0.807. For `CCN1CCN(c2cc(C)c3cc(NC(=O)c4ccncc4)ccc3n2)CC1`, the z-score is 1.22. `Clc1ccc(-c2cc(-c3nnc4n3CCCCC4)c3ccccc3n2)cc1`: the z-score was 2.08. Consider `COC(=O)c1cn(-c2ccccc2)c(C)c1C(=O)OC`, for which the z-score is -0.11.

Regarding `O=C(Cc1ccccc1)Nc1nnc(-c2cccs2)s1`, the z-score came out at 0.154. For `N/C(=N\OC(=O)CCc1ccccc1)c1ccc(Br)cc1` the value was 0.12; for `O=C(Nc1ccon1)c1cc(-c2ccccc2)nc2ccccc12`, -1.67; for `N#Cc1cccc(NC(=O)Nc2cccs2)c1`, 2.55.

Take `CCCCn1c(=S)[nH]c2c(oc3ccc(Cl)cc32)c1=O`: the z-score was 13.1 (active). In the case of `O=C(/C=C/c1ccccc1)c1cc(Br)ccc(=O)c1O`, the z-score was 14 (active).

`NC(=O)c1ccsc1NC(=O)CSc1nc2ccccc2c(=O)n1CCCO` registered a z-score of -0.109.

As to `COc1cc(C)c(S(=O)(=O)N2CCOCC2)cc1C`, the z-score is 0.136. Take `CCOc1ccccc1CNC(=O)CCNC(=O)Cn1ccc2ccccc2c1=O`: the z-score is 0.269. For `O=C(NCc1nc2ccccc2[nH]1)c1cccc(S(=O)(=O)N2CCOCC2)c1` the value was 0.567. `COC(=O)C1CCN(S(C)(=O)=O)CC1`: the z-score is -0.211.

`CCOC(=O)c1cnc(SCC(=O)Nc2cc(OC)cc(OC)c2)nc1N`: the z-score turned out to be 0.341. On to `O=C(NCCc1ccccc1)c1cccnc1`, for which the z-score was determined as -0.0437. `COC(=O)c1ccccc1NC(=S)NC(=O)CC(C)C` registered a z-score of 0.252. In turn, `O=C(CNC(=O)c1cccc(F)c1)OCc1cc(=O)n2cc(Br)ccc2n1` registered a z-score of -0.354. For `CCOC(=O)/C(C#N)=C\C1=C(N2CCCC2)CC(C)(C)OC1` the value was 0.457; for `N#Cc1ccc(C(=O)Nc2nnc(-c3ccccn3)o2)cc1`, -0.232; for `COc1cc(/C=N/NC(=S)NCc2ccco2)cc(OC)c1OC`, -0.66. Turning to `CN1C(=O)c2oc3ccccc3c(=O)c2C1c1ccccn1` (stereo unspecified), the z-score was 8.59 (active). In turn, `CC(C)OC(=O)CC12CN(C)CC(CC(=O)OC(C)C)(CN(C)C1)C2=O` registered a z-score of 0.458. Take `CCOC(=O)C(C)(C)Sc1nc2c(cnn2-c2ccc(Cl)cc2)c(=O)[nH]1`: the z-score is -0.781. As for `S=C(Nc1ccc(Oc2ccccc2)cc1)NC1CCCCCC1`, the z-score is 0.425. For `COc1ccccc1NC(=O)CNC(=O)c1ccccc1C` the value was 0.371. In the case of `CC1CCCCN1CCn1c(=S)[nH]c2ncccc2c1=O` (stereo unspecified), the z-score was 1.22. In the case of `CC(C)NS(=O)(=O)c1cccc2nsnc12` it was -0.236; in that of `Fc1ccc(CNC(=S)Nc2cccc(Cl)c2)cc1`, 5.18 (active); in that of `Cc1ccc2cccc(NC(=O)C(F)(F)F)c2n1`, 0.599. The compound `CSc1nc(C)cc(OCC(=O)N2CCOCC2)n1` registered a z-score of 0.387.

`CC(C)Oc1ccc(C(=O)NC2(C(F)(F)F)N=C3SCCN3C2=O)cc1` (stereo unspecified) gave a z-score of 0.873. For `CCOc1ccc(N2CC(C(=O)Nc3ccccc3OC)CC2=O)cc1` (stereo unspecified), the z-score came to 1.1. For `N/C(COc1cccc(C(F)(F)F)c1)=N\NC(=O)c1cccnc1Oc1ccccc1`, the z-score came out at -0.285. For `Cc1ccccc1-c1nn[nH]n1` the value was -0.33.

In turn, `Cc1cccc(C)c1-n1c(C)cc(/C=C2\NC(=O)NC2=O)c1C` came in with a z-score of -0.96.

Regarding `O=c1c2cc(Br)ccc2nc(-c2cccc(C(F)(F)F)c2)n1O`, the z-score is 10.5 (active). The compound `Cc1cccc(-n2c(O)c(C=Nc3c(C)n(C)n(-c4ccccc4)c3=O)c3ccccc3c2=O)n1` came in with a z-score of -0.137. With `CC(=O)Nc1ccccc1Nc1cc(C#N)c(C#N)cc1[N+](=O)[O-]`, the z-score is -0.00232. `O=C(CCC(=O)OCc1ccc(Br)cc1)Nc1ccccc1` gave a z-score of -0.0471. With `O=C(CCc1ccccc1)Nc1cc(Cl)ccc1O`, the z-score came out at -0.624. In the case of `CCC(c1c(C)[nH]oc1=O)c1c(C)[nH]oc1=O` it was 0.119. Compound `S=c1[nH]nc(-c2ccncc2)n1Cc1ccco1` showed a z-score of -0.198.

With `O=C(Nc1ccc(C(=O)N2CCCCC2)cc1)c1ccc(Br)cc1`, the z-score was found to be 1.09.

`O=C(NCc1ccc(-c2nc3ccccc3s2)cc1)c1ccc(Br)o1` registered a z-score of -0.21. `CC1(C)CC(=O)C2=C(C1)Nc1ccccc1NC2c1nc2ccccc2[nH]1` (stereo unspecified) registered a z-score of -0.113. `S=C(NCCc1ccccc1)N1CCN(Cc2ccccc2)CC1` registered a z-score of -0.499. In the case of `CCOC(=O)CCC(=O)N1CCOCCOCCN(C(=O)CCC(=O)OCC)CCOCC1` it was -0.107; in that of `Cc1ccc(C(=O)NCCCn2ccnc2)cc1[N+](=O)[O-]`, 0.161.

In turn, `Cc1ccccc1CCN(C(=O)Cn1nnc2ccccc21)C(C(=O)NC(C)(C)C)c1ccsc1` (stereo unspecified) registered a z-score of 0.0716. For `Cc1c(NC(=O)C(=O)/C=C(\O)c2ccc(Cl)cc2)c(=O)n(-c2ccccc2)n1C`, the z-score amounted to 2.16.

Turning to `O=C(NCC1CCCO1)c1c(O)c2c([nH]c1=O)CCCC2` (stereo unspecified), the z-score is 2.44. `CCC1=NN(C(=O)Cc2ccc([N+](=O)[O-])cc2)C(O)(c2ccc(Br)cc2)C1` (stereo unspecified) yielded a z-score of -0.206.

The compound `O=C1c2ccccc2C(Nc2ccc3c(c2)OCCO3)N1c1ccccn1` (stereo unspecified) yielded a z-score of 0.814. For `O=C(O)/C=C/C(=O)Nc1ccccc1C(=O)Nc1ccccc1` the value was 0.317; for `CC1CCCCN1CC(=O)NC(=O)NCc1ccccc1` (stereo unspecified), -0.261. As for `Cc1ccc(S(=O)(=O)N2CCOCC2)cc1C(=O)Nc1ccc2c(c1)CCC2`, the z-score is -0.205. As to `Cc1cc(NC(=O)C2C3C(=O)N(Cc4ccc(Cl)cc4)C(C(=O)NCc4ccccc4)C34C=CC2(C)O4)no1` (stereo unspecified), the z-score is 0.193. In the case of `O=C(NC1CC1)c1ccc(CSCc2cccc(F)c2)o1`, the z-score was 4.11 (active). In the case of `CCCCOC(=O)CNc1n[nH]c(=S)[nH]c1=O` it was 0.182; in that of `O=C(CSc1ncnc2sc3c(c12)CCCC3)N1CCC(c2noc3ccc(F)cc23)CC1`, 0.658; in that of `CCOC(=O)Cc1csc(NC(=O)c2cccc(OC)c2)n1`, 0.0443.

Take `Cc1nn(CC(=O)Nc2ccc(Cl)c(S(=O)(=O)N(C)C)c2)c(C)c1[N+](=O)[O-]`: the z-score is 4.55 (active). Consider `S=C(NCc1ccc(Cl)cc1Cl)Nc1ccccc1`, for which the z-score is 3.34 (active). For `Cc1cccc(OCC(=O)Nc2ccc(N3CCN(C(=O)c4ccccc4)CC3)cc2)c1` the value was -0.0735. With `CC(C)(C)C(=O)Nc1cc(NC(=O)C(C)(C)C)cc(C(=O)Nc2cc(C(=O)O)cc(C(=O)O)c2)c1`, the z-score is 0.00761. Turning to `CCOc1ccc(C(=O)NCC(=O)OC2CCOC2=O)cc1OCC` (stereo unspecified), the z-score was -0.823.

In turn, `Cc1cccc(N/C=C/c2onc(C)c2[N+](=O)[O-])c1` had a z-score of 1.43. In the case of `COc1ccc(OCCC(=O)OCC(=O)NCc2ccccc2)cc1` it was -0.332. Compound `COc1cc2c(cc1NC(=O)Nc1cccc(C)c1)oc1ccccc12` had a z-score of 2.68. With `O=C(Oc1c(Cl)cc(Cl)c2cccnc12)c1ccco1`, the z-score is 3.13 (active). The compound `CCS(=O)(=O)NCCc1csc(-c2ccccc2)n1` gave a z-score of -0.276. Take `Cc1ccc(C(=O)NNc2nc3ccccc3nc2C(F)(F)F)cc1`: the z-score is 5.19 (active). On to `CCCOC(=O)NC(CC)COC(=O)Nc1cccc(C)c1C` (stereo unspecified), for which the z-score is 3.15 (active). Regarding `Cc1c(Cl)cccc1NC(=O)CNc1cccc(S(=O)(=O)N(C)C)c1`, the z-score was -0.138. Turning to `CC(C)Cc1cc(C(=O)Nc2sc3c(c2C#N)CCC3)no1`, the z-score was determined as 1.32. For the compound `COn1c2c(c3c4no[n+]([O-])c4ccc31)CCCC2`, the z-score is -0.414.

Consider `CCOC(=O)N1CCN(/C=C(\C#N)c2nc3ccccc3s2)CC1`, for which the z-score is 1.73. The compound `CCCCn1nnc(NC(=O)c2ccc(-c3cccc(Cl)c3)o2)n1` yielded a z-score of -0.581. With `CC(CN1CCN(C)CC1)OC(=O)c1ccc(Cl)cc1Cl` (stereo unspecified), the z-score was 0.335. For `O=C(c1ccccc1)n1nc(-c2ccccc2)nc1NCc1ccco1` the value was 0.149; for `CNC(=S)N=Nc1c(O)[nH]c2ccc(C(C)C)cc12`, 5.56 (active); for `N#CCSc1nnc2ccc3ccccc3n12`, -0.272. In the case of `CCn1c(SCC(=O)NC(=O)NCc2ccco2)nc2sc(C)c(C)c2c1=O`, the z-score was 3.05 (active). `O=C(Nc1cccc(F)c1)C1CCCN1S(=O)(=O)c1cccc2cccnc12` (stereo unspecified) registered a z-score of -0.182.

As to `COc1cc(S(=O)(=O)N(Cc2ccc(C)cc2)Cc2ccco2)ccc1-n1cnnn1`, the z-score was 0.205.

The compound `CN(C(=O)COC(=O)CNC(=O)c1sc2ccccc2c1Cl)c1ccccc1` returned a z-score of -0.854. As to `CCOc1ccc(-c2[nH]ncc2-c2csc(C)n2)c(O)c1`, the z-score was found to be -0.285.

Turning to `Cc1ccc2cc(CN(Cc3cccs3)Cc3nnnn3CC3CCCO3)c(=O)[nH]c2c1` (stereo unspecified), the z-score was determined as -0.0837. For `CCOC(=O)C1C(=O)C=C(c2ccc(NS(C)(=O)=O)cc2)CC1c1ccco1` (stereo unspecified) the value was 2.57; for `CC(C)COC(=O)c1cccc2c1-c1ccccc1/C2=N\O`, -0.108. Compound `COc1ccc(COC(=O)Nc2cc3c(C(F)(F)F)nn(C)c3s2)cc1` registered a z-score of -0.456.
